The full list was thinned out, with hits kept by preference.
ERK EGF inh: qHTS Assay for Inhibitors of the ERK Signaling Pathway using a Homogeneous Screening Assay; Stimulation with EGF; HEK293-V1b, EGF-stimulated phospho-ERK AlphaScreen; Potency, µM (highest dose often 11.5 µM), inactives show at the highest dose activity change, negative = inhibition, most hits filed as inhibitors; actives 0.41% (n = 130,000); AID 1454, 2008; active = well fitted inhibition curve with a large enough effect;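 also: plate controls were stimulated vehicle wells for no effect and unstimulated vehicle basal for full effect; nearly all actives have a fitted effect of over 55% in size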
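Phospho-ERK1/2 measured by AlphaScreen (SureFire) after 5 min 25 nM EGF stimulation of V1b-expressing HEK293 cells preincubated 30 min at 37C with titrated compounds; data scaled to DMSO and EGF controls, Hill-fitted AC50.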
* hit, by the source's call; ! = a repeat was not active; [ ] = remark or other dose. Potency is read from the fitted curve at half-maximal effect.

For CN1/C(=C\C=N\O)C(C)(C)c2ccccc21 the results were ERK EGF inh 6%.
`CC(=O)C(Cc1ccccc1)NC(=O)CN1CCN(Cc2ccccc2)CC1` (stereo unspecified) gave ERK EGF inh -15%.
CCc1cc2c(C)ccc(C)c2nc1SCC(=O)Nc1c(C)[nH]c(=O)[nH]c1=O was read as ERK EGF inh 28%.
Screening COc1cc(S(=O)(=O)n2cnc(C)c2)ccc1Cl returned ERK EGF inh 8%.
`CCCC(=O)Nc1nc(CC(=O)OCC)cs1` gave ERK EGF inh 3%.
For Cc1ccnc(NC(c2ccsc2)c2ccc3ccc(C)nc3c2O)c1 (stereo unspecified) the results were ERK EGF inh 32µM*.
Screening CN1CCN(CC(O)COCCOc2ccc(Br)cc2)CC1 (stereo unspecified) returned ERK EGF inh -3%.
`CC1(C)NC(C)(C)/C(=C\c2cccs2)C(=O)C1=O` gave ERK EGF inh 6%.
For CC1=CC(C)(C)NC(=S)N1c1cccc2ccccc12 the results were ERK EGF inh -8%.
O=C1NCCN(Cc2ccoc2)C1CC(=O)N(Cc1ccccc1)CC1CCC1 (stereo unspecified) was read as ERK EGF inh -3%.
O=C(N/N=C/c1ccc[nH]1)c1ccc(COc2cccc3cccnc23)cc1 was read as ERK EGF inh 25µM*.
Screening O=C(CO/N=C/c1ccccc1OC(F)F)NCc1ccco1 returned ERK EGF inh -2%[57.5 µM].
For O=C(/C=C/c1ccc([N+](=O)[O-])cc1)NNC(=O)C1CC1 the results were ERK EGF inh -1%.
For CC(C)OC(=O)/C(=C/c1ccco1)c1ccccc1 the results were ERK EGF inh -6%[57.5 µM].
O=S(=O)(c1ccc(Cl)c(NC(=S)N/N=C/c2ccc(O)cc2)c1)N1CCOCC1 was read as ERK EGF inh 28µM*.
`COc1ccc(NS(=O)(=O)c2cc(NC(=O)c3ccccc3F)ccc2N2CCCC2)cc1` gave ERK EGF inh -9%[57.5 µM].
CCOC(=O)C1CCN(c2ncnc3c2cnn3-c2ccc(OC)cc2)CC1 was read as ERK EGF inh 10%[57.5 µM].
`CCN(CC)S(=O)(=O)c1ccc(Cl)c(NC(=O)COC(=O)c2ccc(O)cc2)c1` gave ERK EGF inh 28µM*.
`CC(C)(C)c1ccc(OC(=O)c2cccnc2)cc1` gave ERK EGF inh 1%.
Screening CC(=O)NC1=NN(C(C)=O)C(C)(c2ccc(C)o2)S1 (stereo unspecified) returned ERK EGF inh 0%.
Screening COc1ccc(/C=C(\NC(=O)c2cccs2)C(=O)N2CCOCC2)cc1OC returned ERK EGF inh -1%.
`Cc1cccc(NC(c2ccc(C)s2)c2ccc3ccc(C)nc3c2O)n1` (stereo unspecified) gave ERK EGF inh 9%.
Screening Nc1nc(N)c2nc(-c3ccccc3)c(N)nc2n1 returned ERK EGF inh -6%.
Cn1c(=O)c([N+](=O)[O-])c(NC2CCS(=O)(=O)C2)c2ccccc21 (stereo unspecified) was read as ERK EGF inh 1%[57.5 µM].
`O=c1c(-c2cc(O)c(O)c(O)c2)coc2cc(O)c(O)c(O)c12` gave ERK EGF inh 18%.
COc1cc(/C=C2/C(=O)NN(c3cccc(C)c3)C2=O)cc([N+](=O)[O-])c1O was read as ERK EGF inh -4%.
For Cc1ccc(N2CCN(/N=C/c3c(C)nn(-c4ccccc4)c3Cl)CC2)cc1 the results were ERK EGF inh -5%.
Screening COC1=C(Nc2ccccc2)C(=O)c2ccccc2C1=O returned ERK EGF inh 14µM*.
For COc1ccc(-c2csc3ncnc(Nc4ccc(O)cc4)c23)cc1 the results were ERK EGF inh 28µM*.
For COc1ccc(CCNCC(=O)N2C(C)CCCC2C)cc1OC (stereo unspecified) the results were ERK EGF inh -6%.
`CC(=O)c1cccc2c(O)c(C3=Nc4ccccc4C3=O)[nH]c12` gave ERK EGF inh 25µM*.
For O=[N+]([O-])c1ccccc1N/N=C1\CC2CC=CC12 (stereo unspecified) the results were ERK EGF inh 13µM*.
Screening Cc1cccc(NC(=O)c2ccc(NC(C)c3ccccc3)c([N+](=O)[O-])c2)n1 (stereo unspecified) returned ERK EGF inh 14µM*.
For O=[N+]([O-])c1cccc2c(N3CCOCC3)ccnc12 the results were ERK EGF inh 1%.
`COCCNC(=O)[C@@]1(Cc2ccccc2)C=C[C@@H](C)N1C(C)=O` gave ERK EGF inh -2%.
O=S(=O)(Nc1ncnc2sc3c(c12)CCC3)c1cc(F)ccc1F was read as ERK EGF inh -12%[57.5 µM].
COc1ccccc1N(CC(=O)NC1CCCCC1)C(=O)c1csnn1 was read as ERK EGF inh 3%.
Screening CCCCCc1ccc(C(=O)CCCC)c(=S)[nH]1 returned ERK EGF inh -3%.
For O=C(COc1ccc(/C=N/NC(=O)C(=O)N2CCCCC2)cc1)Nc1ccccc1Cl the results were ERK EGF inh -2%.
`CCN(CC)S(=O)(=O)c1cccc(NC(=O)c2ccc(Sc3nncn3C)c([N+](=O)[O-])c2)c1` gave ERK EGF inh -6%.
For O=C(N/N=C1\CC2CC=CC12)c1ccccc1Cl (stereo unspecified) the results were ERK EGF inh -4%.
For Cc1ccc(C)n1-c1ccc(N2CCOCC2)c([N+](=O)[O-])c1 the results were ERK EGF inh -5%[57.5 µM].
Screening N#C/C(=C\c1ccc(-c2ccccc2)cc1)c1nc(-c2ccco2)cs1 returned ERK EGF inh 6%.
N#Cc1nnn(Cc2ccccc2)c1N was read as ERK EGF inh -3%.
`COc1ccc(Nc2nc(-c3ccc4c(c3)NC(=O)CO4)cs2)cc1` gave ERK EGF inh 20µM*.
`Cc1ccsc1CN(C)Cc1nc(C2CC2)no1` gave ERK EGF inh -3%.
CCOC(=O)C1(Cc2cccc(OC)c2)CCN(Cc2ccccc2OC)CC1 was read as ERK EGF inh -14%.
`O=C(Nc1cccc(F)c1)Nc1ccc2c(c1)C(=O)OC2` gave ERK EGF inh -1%[57.5 µM].
Screening CC(C)Oc1ccc2c(=O)c(-c3ccccc3)coc2c1 returned ERK EGF inh 18µM*.
Screening CC[C@@]12CCCN3CCc4c(n(c5ccccc45)[C@](O)(C(=O)OC)C1)[C@H]32 returned ERK EGF inh 2%.
CC1(C)OC(=O)C(=NNc2ccccc2[N+](=O)[O-])C(=O)O1 was read as ERK EGF inh 6%[57.5 µM].
`O=C(N/N=C/c1ccco1)c1ccccc1OCc1ccc(Br)cc1` gave ERK EGF inh 0%.
`CCN(CC)S(=O)(=O)c1ccc2c(c1)N(CC(=O)NCc1ccccn1)C(=O)CO2` gave ERK EGF inh 11%[57.5 µM].
COC(=O)c1sc(C(F)(F)F)c(-c2ccccc2)c1S(=O)(=O)NC(C)(C)C was read as ERK EGF inh 7%[57.5 µM].
CCN(CC)CCCC(C)Nc1c2ccc(Cl)cc2nc2ccc(OC)cc12 (stereo unspecified) was read as ERK EGF inh 3%.
CCC(=O)Nc1ccc(N/C(N)=N/c2nc(C)cc(C)n2)cc1 was read as ERK EGF inh -3%[57.5 µM].
Screening Cn1c(=O)c2c(Nc3ccc(F)cc3)cc(=O)n(-c3ccccc3)c2n(C)c1=O returned ERK EGF inh 2%[57.5 µM].
For CCOC(=O)c1cc2c(nc1N)CCCC2 the results were ERK EGF inh -5%[57.5 µM].
N#C/C(=C\C1=C(N2CCOCC2)C(=C/c2cccc([N+](=O)[O-])c2)/CC1)C(=O)Nc1ccccc1F was read as ERK EGF inh 3.5µM*.

Bioassay records: PubChem, National Center for Advancing Translational Sciences (NCATS)
